The results in this text go back to PubChem BioAssay (NCI).

Compounds without any hit were thinned out: in the full panel of roughly 83,000, 20% have a hit.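 Compound tested at a single concentration for 48 hours in 96-well plates; a percent growth value below 10 was scored as active.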 Values without a mark were called inactive. The source made the active and inactive calls.

Among the test systems are NCI-H23 lung; NCI-H226 lung; NCI-H322M lung; HOP-62 NSCLC; NCI-H460 lung; HOP-92 NSCLC; NCI-H522 lung; A549/ATCC NSCLC; 786-0 renal; COLO 205 colon.
Common to all, as to test: NCI-60 one-dose screen, 48 h (100 = growth as untreated, 0 = no growth, -100 = all killed)
What all share (details): 10 µM unless noted

On to `CN(C)CCCC1(c2ccc(F)cc2)OCc2cc(-c3ccc4cc[nH]c4c3)ccc21` (stereo not given), for which the growth in the assay with NCI-H23 lung is 86.6%; with NCI-H226 lung, 95.2%; in the assay on NCI-H322M lung it was 65%; with HOP-62 NSCLC, 74.9%; in the assay on NCI-H460 lung, -10.5% (active); with HOP-92 NSCLC, 45.9%. The growth is 61.5% with NCI-H522 lung, 49.1% with A549/ATCC NSCLC, 78.1% in the assay on 786-0 renal and 9.88% (active) in the assay with COLO 205 colon.

Regarding `CC1C=CC(OC(=O)C(C)(O)CCC(O)(C(=O)OC2CC(O)C(C(C)C)CC2(C)O)C(C)C)(C(C)C)CC1` (stereo not given), the growth in the assay on NCI-H23 lung is -70.5% [4.63 µM] (active); in the assay with NCI-H226 lung it was -48.6% [4.63 µM] (active); with NCI-H322M lung, -89.9% [4.63 µM] (active); in the assay with HOP-62 NSCLC it was -68.7% [4.63 µM] (active); in the assay with NCI-H460 lung, -69.3% [4.63 µM] (active); in the assay on HOP-92 NSCLC it was -67.1% [4.63 µM] (active). The growth was -76.7% [4.63 µM] (active) in the assay on NCI-H522 lung, -78.2% [4.63 µM] (active) in the assay with A549/ATCC NSCLC, -88.5% [4.63 µM] (active) with 786-0 renal and -68.3% [4.63 µM] (active) with COLO 205 colon.

With `COc1cccc(C(=O)NNc2nc(Cl)nc(Cl)n2)c1`, the growth is 99.1% in the assay with NCI-H23 lung; 105% with NCI-H226 lung; 98.5% in the assay on NCI-H322M lung; 104% with HOP-62 NSCLC; 107% with NCI-H460 lung; 98.3% with HOP-92 NSCLC. Further, the growth is 100% with NCI-H522 lung, 105% with A549/ATCC NSCLC, 101% with 786-0 renal and 107% with COLO 205 colon.

`Oc1c(CN2CCC(N3CCCCC3)CC2)cc(Cc2cc(CN3CCC(N4CCCCC4)CC3)c(O)c3ncccc23)c2cccnc12`: the growth is 39.3% in the assay on NCI-H23 lung; 5.18% (active) in the assay on NCI-H226 lung; 19.7% in the assay with NCI-H322M lung; 18.6% with HOP-62 NSCLC; 5.8% (active) in the assay with NCI-H460 lung; 30.5% in the assay with HOP-92 NSCLC. The growth is -34.7% (active) in the assay with NCI-H522 lung, 22.9% in the assay with A549/ATCC NSCLC, 24.4% in the assay with 786-0 renal and -3.12% (active) in the assay with COLO 205 colon.

With `Cc1nc2cc(O)c(O)cc2cc1Oc1ccc(NC(=O)Nc2ccc(Cl)c(Cl)c2)cc1`, the growth with NCI-H23 lung is 62.8%; with NCI-H226 lung it was 38.3%; in the assay on NCI-H322M lung it was 94%; in the assay on HOP-62 NSCLC, 35.7%; in the assay with NCI-H460 lung, 62.1%; in the assay on HOP-92 NSCLC it was 37.5%. The growth with NCI-H522 lung is 1.87% (active); in the assay with A549/ATCC NSCLC, 50.5%; in the assay with 786-0 renal it was 103%; with COLO 205 colon, 34.7%.

For `CCCCC#Cc1c(I)n(C)c(=O)[nH]c1=O`, the growth with NCI-H23 lung was 14.4%; in the assay with NCI-H226 lung, 39.8%; in the assay on NCI-H322M lung, 101%; in the assay with HOP-62 NSCLC, 93.9%; with NCI-H460 lung, 103%; in the assay with HOP-92 NSCLC, -89.7% (active). Moreover, the growth in the assay on NCI-H522 lung is -13.4% (active); with A549/ATCC NSCLC, 70.9%; with 786-0 renal, 98.2%; in the assay on COLO 205 colon, -36.8% (active).

Regarding `O=C1c2ccccc2C(=O)C1c1ccc(Br)cc1`, the growth with NCI-H23 lung is 81.6%; in the assay with NCI-H226 lung it was 103%; with NCI-H322M lung, 122%; in the assay with HOP-62 NSCLC it was 115%; with NCI-H460 lung it was 102%; in the assay on HOP-92 NSCLC, 75.1%. In addition, the growth with NCI-H522 lung is 96.9%; with A549/ATCC NSCLC it was 108%; in the assay with 786-0 renal, 93.9%; in the assay on COLO 205 colon it was 113%.

For the compound `COC(=O)CCC/C=C\C[C@H]1C=CC(=O)/C1=C/C[C@@H](O)C/C=C\CC(F)(F)F`, the growth in the assay with NCI-H23 lung was -15.2% (active); with NCI-H226 lung it was -48% (active); in the assay on NCI-H322M lung, 46.9%; in the assay on HOP-62 NSCLC it was -12.4% (active); in the assay on NCI-H460 lung it was -47.2% (active); in the assay with HOP-92 NSCLC, -18.8% (active). The growth is -56.6% (active) with NCI-H522 lung, -3.51% (active) in the assay with A549/ATCC NSCLC, -39.5% (active) in the assay with 786-0 renal and -36.2% (active) in the assay with COLO 205 colon.

For the compound `CCN1C(=O)N(CC)C2C1NC(=S)N2/N=C/c1ccc(OC)cc1` (stereo not given), the growth in the assay with NCI-H23 lung was 74.9%; in the assay on NCI-H226 lung, 78.8%; in the assay on NCI-H322M lung, 79.4%; with HOP-62 NSCLC, 59.5%; in the assay on NCI-H460 lung, 26.1%; with HOP-92 NSCLC it was 70.5%. The growth was 16.8% with NCI-H522 lung, 41.7% in the assay with A549/ATCC NSCLC, 62.1% with 786-0 renal and 41.7% with COLO 205 colon.

With `C=C1C(=O)O[C@H]2[C@H]1CC/C(COC(=O)c1ccc(C(=O)O)s1)=C\CC[C@@]1(C)O[C@@H]21`, the growth in the assay with NCI-H23 lung was 57.4%; with NCI-H226 lung it was 41.9%; in the assay with NCI-H322M lung, 68.2%; in the assay with HOP-62 NSCLC, 75%; in the assay on NCI-H460 lung it was 30.6%; in the assay with HOP-92 NSCLC, 1.03% (active). Also, the growth with NCI-H522 lung was -79.8% (active); in the assay on A549/ATCC NSCLC, 80.3%; with 786-0 renal it was 41.6%; in the assay on COLO 205 colon it was -0.755% (active).

For the compound `Cc1ccc(N2C(=O)CCC2=O)cc1`, the growth was 101% in the assay with NCI-H23 lung; 105% in the assay on NCI-H226 lung; 104% with NCI-H322M lung; 99.2% in the assay on HOP-62 NSCLC; 99.7% with NCI-H460 lung; 96.3% with HOP-92 NSCLC. Besides, the growth is 74.2% in the assay with NCI-H522 lung, 102% with A549/ATCC NSCLC, 97.4% in the assay with 786-0 renal and 107% in the assay with COLO 205 colon.

On to `C=CN(C(=O)N1CCN(c2cc3c(cc2F)c(=O)c(C(=O)O)cn3C2CC2)CC1)c1nc(-c2ccc(OC)cc2)cs1`, for which the growth was 12.7% with NCI-H23 lung; 37.8% in the assay on NCI-H226 lung; 15.3% with NCI-H322M lung; 18.5% in the assay with HOP-62 NSCLC; 10.8% in the assay on NCI-H460 lung; -14.1% (active) in the assay on HOP-92 NSCLC. The growth with NCI-H522 lung was 12.7%; in the assay with A549/ATCC NSCLC, 16.6%; in the assay on 786-0 renal it was 30.5%; in the assay with COLO 205 colon, 29.5%.
